{
  "source": "PubChem BioAssay (NCI)",
  "note": "About 83,000 compounds went through this panel and 20% of them were active in at least one assay; those are over-represented in the sample as a whole.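 Cells were grown in 96-well plates and exposed to the test compound at a single concentration for 48 hours; results are reported as percent growth, with values below 10 considered active.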 Values without a mark were called inactive. Active and inactive are the calls of the source.",
  "data": [
    {"tested_on": "786-0 renal", "test": "NCI-60 one-dose screen, 48 h (100 = growth as untreated, 0 = no growth, -100 = all killed)", "details": "10 µM", "values": [
      {"smiles": "COc1cc2cc(C(=O)N3C[C@@H](CCl)c4c3cc(OC(=O)N3CCN(C)[C@@H]5CSSC[C@H]53)c3ccccc43)[nH]c2c(OC)c1OC", "growth": "-57.9% (active)"},
      {"smiles": "CC1=C(CCC=O)C2=C(C)C3(CC3)[C@@](C)(O)C(=O)C2=C1", "growth": "-48.9% (active)"},
      {"smiles": "COC(=O)C[C@](O)(CCC(C)C)C(=O)O[C@@H]1C(OC)=C[C@]23CCCN2CCc2cc4c(cc2[C@H]13)OCO4", "growth": "-46.8% (active)"},
      {"smiles": "O=C(/C=C/c1ccc(Cl)cc1)c1nc2ccccc2n1Cc1ccc(F)cc1", "growth": "5.13% (active)"},
      {"smiles": "CC[C@]12C=CCN3CC[C@@]4(c5ccc(OC)cc5N(C)[C@H]4[C@@](O)(C(=O)OC)[C@@H]1OC(=O)CCC[P+](C1CCCCC1)(C1CCCCC1)C1CCCCC1)[C@@H]32", "growth": "-16.3% (active)"},
      {"smiles": "CC1=C2C(=C[C@@](C)(COP(=O)(Oc3ccccc3)Oc3ccccc3)[C@@H]2O)C(=O)[C@@](C)(O)C12CC2", "growth": "-16.1% (active)"},
      {"smiles": "CC(=O)Oc1ccccc1C(=O)NC([Se])=NC1CCCCC1", "growth": "-11.9% (active)"},
      {"smiles": "CCOP(=O)(CC(F)(F)C(F)(F)F)OCC", "growth": "15.2%"},
      {"smiles": "CC(C)C[C@H](NC(=O)CNC(=O)C[C@H]1O[C@@H]2OC3(C)CC[C@H]4[C@H](C)CC[C@@H]([C@H]1C)[C@@]24OO3)B(O)O", "growth": "21%"},
      {"smiles": "C[C@H]1[C@@H](Oc2ccc(-c3cn(-c4ccnc5cc(Cl)ccc45)nn3)cc2)O[C@@H]2OC3(C)CC[C@H]4[C@H](C)CC[C@@H]1[C@@]24OO3", "growth": "35.1%"},
      {"smiles": "C[C@H]1[C@H](OC(=O)CCC(=O)N(CCCc2cn(-c3ccc([N+](=O)[O-])cc3)nn2)CCNc2ccnc3cc(Cl)ccc23)O[C@@H]2OC3(C)CC[C@H]4[C@H](C)CC[C@@H]1[C@@]24OO3", "growth": "47.1%"},
      {"smiles": "COc1cc2cc(C(=O)N3C[C@@H](CCl)c4c3cc(OC(=O)N3CCN(C)[C@@H]5CSSC[C@@H]53)c3ccccc43)[nH]c2c(OC)c1OC", "growth": "-9.47% (active)"},
      {"smiles": "COc1cc2cc(C(=O)N3C[C@@H](CCl)c4c3cc(OC(=O)N3CCN(C(=O)CCC(=O)N5CCN(C)CC5)[C@@H]5CSSC[C@@H]53)c3ccccc43)[nH]c2c(OC)c1OC", "growth": "-80.9% (active)"},
      {"smiles": "COC(=O)c1ccc(-n2cc(CCCN(CCNc3ccnc4cc(Cl)ccc34)C(=O)CCC(=O)O[C@@H]3O[C@@H]4OC5(C)CC[C@H]6[C@H](C)CC[C@@H]([C@H]3C)[C@@]46OO5)nn2)cc1", "growth": "52.4%"},
      {"smiles": "O=C([Se]C1C=CCCC1)c1ccc(C(=O)[Se]C2C=CCCC2)s1", "note": "(centres undefined)", "growth": "-92.7% (active)"},
      {"smiles": "O=C(/C=C/c1cccc(Br)c1)c1nc2ccccc2n1Cc1ccc(F)cc1", "growth": "12.5%"},
      {"smiles": "CC[C@]12C=CCN3CC[C@@]4(c5ccc(OC)cc5N(C)[C@H]4[C@@](O)(C(=O)OC)[C@@H]1OC(=O)CCC[P+](c1ccc(C)cc1)(c1ccc(C)cc1)c1ccc(C)cc1)[C@@H]32", "growth": "-88% (active)"},
      {"smiles": "O=C(NC([Se])=NC1CCCCC1)c1ccccc1", "growth": "39.4%"},
      {"smiles": "O=C(/C=C/c1ccc(F)cc1)c1nc2ccccc2n1Cc1ccc(F)cc1", "growth": "-31.5% (active)"},
      {"smiles": "O=C(/C=C/c1ccccc1)c1nc2ccccc2n1Cc1ccc(Br)cc1", "growth": "-89.8% (active)"},
      {"smiles": "C=CC[Se]C(=O)c1cncc(C(=O)[Se]CC=C)c1", "growth": "-97.3% (active)"},
      {"smiles": "COc1ccc(OC)c(/C=C/C(=O)c2nc3ccccc3n2Cc2ccc(F)cc2)c1", "growth": "-57.7% (active)"},
      {"smiles": "O=C(/C=C/c1ccc(F)cc1)c1nc2ccccc2n1Cc1ccc(Br)cc1", "growth": "-82.4% (active)"},
      {"smiles": "CC[C@]12C=CCN3CC[C@@]4(c5ccc(OC)cc5N(C)[C@H]4[C@@](O)(C(=O)OC)[C@@H]1OC(=O)CCCC[P+](c1ccc(C)cc1)(c1ccc(C)cc1)c1ccc(C)cc1)[C@@H]32", "growth": "-91% (active)"},
      {"smiles": "CC(C)N=C([Se])NC(=O)c1cccs1", "growth": "2.02% (active)"},
      {"smiles": "CC1=C(CCC=NNC(N)=O)C2=C(C)C3(CC3)[C@@](C)(O)C(=O)C2=C1", "growth": "-3.6% (active)"},
      {"smiles": "Cc1ccc2[nH]c(=S)n(-c3ccc(F)cc3)c(=O)c2c1", "growth": "91.4%"},
      {"smiles": "C#CC[Se]C(=O)c1ccc2n[se]nc2c1", "growth": "63.4%"},
      {"smiles": "CC1=C(COCCOC(=O)c2ccc(S(=O)(=O)F)cc2)C2=C(C)C3(CC3)[C@@](C)(O)C(=O)C2=C1", "growth": "-3.81% (active)"},
      {"smiles": "CC12CCC3(CCC(=O)NCCCNc4ccnc5cc(Cl)ccc45)[C@@](C)(OO[C@]3(C)O1)O2", "growth": "-22.7% (active)"},
      {"smiles": "O=C(/C=C/c1ccc(Br)cc1)c1nc2ccccc2n1Cc1ccc(Br)cc1", "growth": "-81.3% (active)"},
      {"smiles": "COC(=O)CCn1c(-c2ccc(-n3cc(-c4ccc(O[C@H]5O[C@@H]6OC7(C)CC[C@H]8[C@H](C)CC[C@@H]([C@H]5C)[C@@]68OO7)cc4)nn3)cc2)nc2ccccc21", "growth": "32.3%"},
      {"smiles": "CC1=C(C=O)C2=C(C)C3(CC3)[C@@](C)(O)C(=O)C2=C1", "growth": "-38.7% (active)"},
      {"smiles": "N#C[Se]CC(=O)Nc1cccc(C(F)(F)F)c1", "growth": "-54% (active)"},
      {"smiles": "CCC[Se]C(=O)c1ccc(C(=O)[Se]CCC)s1", "growth": "2.15% (active)"},
      {"smiles": "C[C@H]1[C@@H](CC(=O)N[C@@H](Cc2coc3ccccc23)B(O)O)O[C@@H]2OC3(C)CC[C@H]4[C@H](C)CC[C@@H]1[C@@]24OO3", "growth": "16.5%"},
      {"smiles": "O=C(/C=C/c1ccco1)c1nc2ccccc2n1Cc1ccc(F)cc1", "growth": "67.6%"},
      {"smiles": "COC(=O)C[C@](O)(CCC(C)C)C(=O)O[C@H]1C(OC)=C[C@@]23CCCN2CCc2cc4c(cc2[C@@H]13)OCO4", "growth": "-16.1% (active)"},
      {"smiles": "C[C@H]1[C@H](OC(=O)CCC(=O)N(CCCc2cn(-c3ccc(C#N)cc3)nn2)CCNc2ccnc3cc(Cl)ccc23)O[C@@H]2OC3(C)CC[C@H]4[C@H](C)CC[C@@H]1[C@@]24OO3", "growth": "50.7%"}
    ]}
  ]
}
